One assay relates to CRL-7250. In words: Cytotoxic Profiling of Annotated Libraries Using Quantitative High-Throughput Screening (AID 1296008). Conditions: Five cell lines viability, CellTiter-Glo ATP luminescence, 48-72 h; max response: hits give low values. In a few lines:
(§1)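 Compounds were pin-transferred onto cells and incubated 48 or 72 hr at 37 degree Celsius, 95% humidity. CellTiter-Glo was added, plates sat 10 min at room temperature, then ATP-coupled luminescence was imaged as the viability read-out.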

The next assay has as its system HEK293. Described as above. Conditions: Five cell lines viability, CellTiter-Glo ATP luminescence, 48-72 h; max response: hits give low values. The procedure, abridged:
as §1

The subject of assay [1] is HaCat. The description is as above. Conditions: Five cell lines viability, CellTiter-Glo ATP luminescence, 48-72 h; max response: hits give low values. In a few lines: as §1
For another assay, the system named is KB-3-1. The description is as above. The following applies: Five cell lines viability, CellTiter-Glo ATP luminescence, 48-72 h; max response: hits give low values. The procedure, abridged:
as §1

For the next assay, the system named is NIH3T3. Described as above. Conditions: Five cell lines viability, CellTiter-Glo ATP luminescence, 48-72 h; max response: hits give low values. In a few lines: as §1
In a further assay the test system is HEK293T. Put plainly: qHTS assay to identify novel small-molecules to repurpose for Merkel cell carcinoma treatment (AID 1296009). Conditions: MCC and control cell lines, CellTiter-Glo viability, 72 h; at 44.8 µM (top of the series) unless noted. The procedure, abridged:
(§2)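 Cells exposed to NPC (8-point) and MIPE (11-point) compound dilutions for 72 hr at 37 degree celsius; viability read by CellTiter-Glo luminescence, normalized to no-cell and DMSO in-plate controls.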

Another assay relates to MCC-13. Described as above. The following applies: MCC and control cell lines, CellTiter-Glo viability, 72 h; series mostly up to 46 µM. In a few lines:
as §2

The test system of another assay is MCC-26. Described as above. The following applies: MCC and control cell lines, CellTiter-Glo viability, 72 h; series mostly up to 46 µM. In a few lines:
as §2

Assay [2] concerns HACAT. The description is as above. Conditions: MCC and control cell lines, CellTiter-Glo viability, 72 h; series mostly up to 44.8 µM. In a few lines:
as §2

Values joined by “and” are separate entries in the source; they are usually repeats but may differ in a detail not shown here. Identical values can stand only once. Records with an inconclusive call do not appear. A structure can be active in one record and inactive in another. A number with no mark means an inactive call. Active and inactive are the calls of the source. Calls follow the shape of the dose curve; as a rule, active = well fitted inhibition curve with a large enough effect; inconclusive = small, poorly fitted or top-dose-only effect; inactive = flat fitted curve, though single readings scatter.
% is scaled to controls: 0 for no effect and ±100 for the full control effect; potency is read from the fitted curve at half-maximal effect.
Also: nearly all actives have a fitted effect of over 60% in size.

As for `COc1ccc2c(c1)CC[C@@H](CN(C)CC(=O)O)[C@H]2c1ccccc1`, the max response in the assay with CRL-7250 was -2.88%; in the assay on HEK293, 2.06%; with HaCat [1] it was 0.39%; in the assay on KB-3-1, 2.76%. For the same compound, the Potency was 2.64 µM (active) with HEK293, 3.32 µM (active) in the assay on KB-3-1 and 7.43 µM (active) in the assay with NIH3T3. Besides, the compound was called inactive with NIH3T3.
As to `CC1COC2(CCN(c3nc(=O)c4cc(C(F)(F)F)cc([N+](=O)[O-])c4s3)CC2)O1` (stereo not given), the result with CRL-7250, with HEK293, in the assay on NIH3T3 and in the assay with HEK293T was inactive. In addition, the max response with HEK293 is 2.26%; in the assay on HaCat [1] it was 0.136%; with KB-3-1 it was 8.43% and -3.92%. In addition, the Potency entry in the assay on MCC-13 and in the assay on MCC-26 was “inactive” in each case.
`N#CCNC(=O)c1ccc(-c2ccnc(Nc3ccc(N4CCOCC4)cc3)n2)cc1`: the Potency was 7.43 µM (active) and 6.51 µM (active) in the assay with CRL-7250; 18.7 µM (active) and 23.1 µM (active) in the assay on HEK293; 13 µM (active) with HaCat [1]; 11.8 µM (active) and 18.4 µM (active) with KB-3-1; 5.26 µM (active) and 4.11 µM (active) in the assay with NIH3T3. Also, in the assay with HaCat [1], the max response is -43.7%.
As to `Cc1c(Cn2c(C)nc3c(C(=O)O)cc(N4CCOCC4)cc32)cccc1C(F)(F)F`, the max response was -5.25% in the assay on CRL-7250; -8.46% with HEK293; 6.95% in the assay with KB-3-1; 3.21% and -3.58% with NIH3T3. Besides, the outcome with HEK293, in the assay on HaCat [1], with KB-3-1 and with HEK293T was inactive. For the same compound, the Potency entry in the assay with HACAT [2] and in the assay on MCC-13 was “inactive” each time.
`CNC(=O)CN1CCC(Oc2cc3c(Nc4cccc(Cl)c4F)ncnc3cc2OC)CC1`: the max response with CRL-7250 was -5.68% and -4.5%; in the assay on HEK293, 1% and -0.0643%; in the assay with HaCat [1] it was -148%; with KB-3-1, 4.62% and 3.88%. For the same compound, the Potency in the assay on HaCat [1] is 0.58 µM (active); with NIH3T3 it was 26.4 µM (active) and 16.4 µM (active); in the assay with MCC-13 it was 3.32 µM (active).
As for `COCCOc1ccc2c(c1)ncn2-c1ccc2cccc(N3CCC(N)CC3)c2n1`, the Potency in the assay on CRL-7250 is 4.69 µM (active) and 8.2 µM (active); in the assay with HEK293, 11.8 µM (active); in the assay on HaCat [1] it was 18.7 µM (active) and 16.4 µM (active); in the assay on KB-3-1, 16.6 µM (active) and 11.6 µM (active); with NIH3T3 it was 1.48 µM (active).
As to `CCn1cc(-c2ccnc3[nH]c(-c4cccc(CN(C)C)c4)cc23)c(-c2ccc(NC(=O)N(C)C)cc2)n1`, the Potency with CRL-7250 was 14.8 µM (active); with HEK293, 11.8 µM (active); in the assay on HaCat [1], 0.0893 µM (active); in the assay on KB-3-1 it was 1.87 µM (active) and 63.2 nM (active); in the assay with NIH3T3, 3.72 µM (active) and 632 nM (active).
As to `Nc1ccccc1NC(=O)c1ccc(CNC(=O)OCc2cccnc2)cc1`, the Potency is 9.2 µM (active) in the assay on CRL-7250; 7.43 µM (active) and 6.51 µM (active) with HEK293; 13.2 µM (active) and 5.17 µM (active) in the assay on HaCat [1]; 9.35 µM (active) and 7.31 µM (active) in the assay on KB-3-1.
Turning to `c1ccc2c(CCNc3ccc(Nc4ccncc4)cc3)c[nH]c2c1`, the Potency with CRL-7250 was 10.5 µM (active); with HEK293, 1.05 µM (active) and 2.31 µM (active); in the assay with HaCat [1] it was 11.8 µM (active); in the assay with KB-3-1 it was 23.5 µM (active); in the assay with NIH3T3 it was 16.6 µM (active) and 11.6 µM (active); in the assay with MCC-13, 20.9 µM (active). For the same compound, the max response in the assay with HaCat [1] was 2.65%.
For the compound `O=C(Nc1cc(C(F)(F)F)cc(C(F)(F)F)c1)c1cc(Cl)ccc1O`, the Potency in the assay on CRL-7250 was 3.72 µM (active) and 3.26 µM (active); with HEK293, 590 nM (active) and 1.16 µM (active); with HaCat [1] it was 2.64 µM (active) and 2.91 µM (active); in the assay with KB-3-1 it was 264 nM (active) and 731 nM (active); in the assay with NIH3T3 it was 3.32 µM (active) and 5.8 µM (active).
For `Cn1cc(-c2ccncc2)c(-c2ccc(OCc3ccc4ccccc4n3)cc2)n1`, the Potency in the assay with CRL-7250 is 2.64 µM (active); with HEK293, 3.72 µM (active) and 20.6 µM (active). Besides, the max response is -14.9% with HaCat [1]; -27.9% and -28% in the assay on NIH3T3. Moreover, in the assay on HaCat [1], the result was inactive. The Potency entry in the assay on HACAT [2], in the assay with MCC-13 and with MCC-26 was “inactive” in each case.
On to `CC(C)c1cc(C(=O)N2Cc3ccc(CN4CCN(C)CC4)cc3C2)c(O)cc1O`, for which the Potency with CRL-7250 is 0.935 µM (active); in the assay with HEK293, 105 nM (active) and 58 nM (active); in the assay with HaCat [1], 264 nM (active) and 206 nM (active); in the assay on KB-3-1 it was 0.0731 µM (active); with NIH3T3, 418 nM (active) and 291 nM (active); in the assay on MCC-13, 0.469 µM (active).
In the case of `C=CC(=O)Nc1cccc(Oc2nc(Nc3ccc(N4CCN(C)CC4)cc3OC)ncc2Cl)c1`, the max response is -21.1% in the assay with CRL-7250, -27.8% in the assay with HEK293, -0.948% in the assay on KB-3-1 and -7.7% with NIH3T3. Besides, the Potency in the assay on HaCat [1] is 2.09 µM (active) and 4.11 µM (active); in the assay on NIH3T3, 18.4 µM (active); with MCC-13 it was 2.96 µM (active).
As to `Cc1cc(N2CCOCC2)cc2[nH]c(-c3c(NC[C@@H](O)c4cccc(Cl)c4)cc[nH]c3=O)nc12`, the Potency with CRL-7250 was 11.8 µM (active); in the assay on HEK293, 2.96 µM (active) and 7.31 µM (active); with HaCat [1], 4.18 µM (active) and 5.8 µM (active); with KB-3-1, 14.8 µM (active); in the assay on NIH3T3 it was 7.43 µM (active) and 13 µM (active).
As for `O=C(C=Cc1cccc(S(=O)(=O)Nc2ccccc2)c1)NO`, the Potency with CRL-7250 was 21.5 µM (active); in the assay with HEK293 it was 19.1 µM (active); in the assay with HaCat [1], 15.2 µM (active); with KB-3-1, 6.05 µM (active); in the assay with NIH3T3, 10.8 µM (active).
Regarding `COc1ccc(F)c(F)c1C(=O)c1cnc(NC2CCN(S(C)(=O)=O)CC2)nc1N`, the Potency is 2.35 µM (active) and 3.66 µM (active) in the assay on CRL-7250; 1.05 µM (active) with HEK293; 10.5 µM (active) and 5.17 µM (active) with HaCat [1]; 3.32 µM (active) and 4.11 µM (active) with KB-3-1; 2.09 µM (active) and 3.26 µM (active) in the assay with NIH3T3.
`COc1cc2nccc(Oc3ccc(NC(=O)C4(C(=O)Nc5ccc(F)cc5)CC4)cc3)c2cc1OC`: the Potency is 1.48 µM (active) and 13 µM (active) with CRL-7250; 14.8 µM (active) and 16.4 µM (active) in the assay on HEK293; 16.6 µM (active) and 25.9 µM (active) in the assay with HaCat [1]; 23.5 µM (active) with KB-3-1; 332 nM (active) and 1.64 µM (active) in the assay on NIH3T3.
For `O=C(c1ccc(Nc2nccc(-c3cc4ccccc4s3)n2)cc1)N1CCC(N2CCCC2)CC1`, the Potency in the assay with CRL-7250 was 14.8 µM (active); in the assay on HEK293, 5.26 µM (active); with HaCat [1], 23.5 µM (active); in the assay on KB-3-1, 9.35 µM (active); with NIH3T3 it was 26.4 µM (active) and 23.1 µM (active).
`Cc1cn2cc(C(=O)N(C)CCO)cc(N[C@@H]3CCOc4cccc(C)c43)c2n1`: the max response in the assay with CRL-7250 was -0.414% and 0.78%; in the assay with HEK293 it was -7.53% and -5.18%; in the assay on KB-3-1, -1.9%. The result with HaCat [1], in the assay on KB-3-1 and with NIH3T3 was inactive. Further, the Potency entry with HACAT [2] and in the assay with MCC-13 was “inactive” each time.

Values taken from PubChem BioAssay (NCATS).
